The results in this text go back to PubChem BioAssay AID540275 (National Center for Advancing Translational Sciences (NCATS), 2011).

Screen size: about 320,000 compounds; about 620 (0.19%) were called active. Inconclusive results (about 6%) are left out. The full list was thinned out, with actives kept by preference. Unmarked numbers belong to inactive results. Rule as the data show it: active = activation above about 80%; inconclusive = between about 30% and that limit; inactive = weaker than that.

Sequence of Transient receptor potential cation channel subfamily V member 1 (Homo sapiens) (Q8NER1 whole entry, looked up): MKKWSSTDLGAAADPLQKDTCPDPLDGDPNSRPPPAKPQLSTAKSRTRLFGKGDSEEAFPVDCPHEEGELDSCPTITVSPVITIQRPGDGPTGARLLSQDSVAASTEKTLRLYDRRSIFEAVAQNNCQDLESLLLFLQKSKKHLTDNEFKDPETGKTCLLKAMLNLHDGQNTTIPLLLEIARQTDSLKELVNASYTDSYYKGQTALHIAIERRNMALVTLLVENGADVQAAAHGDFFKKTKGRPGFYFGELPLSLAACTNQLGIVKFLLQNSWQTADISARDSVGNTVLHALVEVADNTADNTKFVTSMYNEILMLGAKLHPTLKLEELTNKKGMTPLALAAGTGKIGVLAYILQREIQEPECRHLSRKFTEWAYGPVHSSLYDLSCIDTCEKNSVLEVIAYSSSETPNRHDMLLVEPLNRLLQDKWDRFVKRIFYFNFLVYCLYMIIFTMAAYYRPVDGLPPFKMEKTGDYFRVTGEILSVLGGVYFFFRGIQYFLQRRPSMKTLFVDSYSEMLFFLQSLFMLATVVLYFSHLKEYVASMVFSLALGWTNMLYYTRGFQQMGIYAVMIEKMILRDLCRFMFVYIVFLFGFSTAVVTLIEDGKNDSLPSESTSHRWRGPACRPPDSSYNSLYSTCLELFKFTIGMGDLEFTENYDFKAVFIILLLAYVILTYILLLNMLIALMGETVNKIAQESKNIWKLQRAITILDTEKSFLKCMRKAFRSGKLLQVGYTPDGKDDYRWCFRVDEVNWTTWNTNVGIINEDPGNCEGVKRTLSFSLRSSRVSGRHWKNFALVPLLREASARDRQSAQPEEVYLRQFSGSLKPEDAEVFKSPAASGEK

The target of the assay is Transient receptor potential cation channel subfamily V member 1 (Homo sapiens) (UniProt Q8NER1). The assay can be described thus: HTS Assay for Compounds that Act as Agonists of the Vanilloid Receptor 1. Also: 0% is about no effect. The settings on record: TRPV1-expressing cells, Fluo-8 calcium influx, agonist mode; at 8.33 µM; hits give high values. The text has this:
The transient receptor potential ion channel, family V, number 1, (TRPV1) is one of the most important molecular transducers of painful stimuli and a potential target for analgesic drug development. Although recent clinical trials with orthosteric antagonists have not produced a successful drug because of a hyperthermia side effect and their tendency to block thermal noxious pain, this ion channel is undeniably well placed in the pain pathway, and the idea of blocking pain signals before they enter the CNS is an excellent concept and of proven efficacy when TRPV1 agonists are used. We propose a new approach involving allosteric modulation to impose an activity-dependent constraint within the context of inflammation and tissue damage that would alter the responsiveness of the channel in a way that an orthosteric vanilloid antagonist cannot achieve. We believe that the allosteric modulator approach has not been explored for this target. The main goal of this proposal is to identify additional, new, potent allosteric modulators of TRPV1 that can be used to investigate TRPV1 function. Our recent report provides evidence of proof of concept, but the compounds are just at the edge of utility in terms of potency. […] The question of whether they can be used as analgesic agents is complex, but if suitable compounds are identified then testing for analgesic properties will be conducted. NIH Chemical Genomics Center [NCGC] NIH Molecular Libraries Probe Centers Network [MLPCN] MLPCN Grant: MH089480-1A1 Assay Submitter (PI): Michael Iadarola, National Institute of Dental and Cranofacial Research
Upon TRPV1 activation in TRPV1 cells, the channel opens and extracellular cations flow through the channel into the cytosol. A calcium binding dye (Fluo-8) becomes fluorescent when bound to calcium. This dye is pre-loaded into cells and is used as a marker for calcium influx. The amount of accumulated calcium is precisely quantified using the FDSS kinetic reader and the calcium dye. For the HTS assay, freshly prepared cells are plated at a density of 2000/well in 3 ul medium in 1536-well plates and cultured overnight at 35.5C. Cells will be loaded with 1 ul of the homogeneous calcium dye (ABD Bioquest) at room temperature for 40 to 90 minutes. Plates will be loaded into the FDSS kinetic reader and a 1 sec / cycle for 10 second baseline signal will be measured. Compound library will then be added with a pintool at 23 nl and measured kinetically for 3 minutes. This portion of the read is considered the agonist portion of the screen. Following the 3 minutes of incubation, an on board pipettor will deliver 1 ul of capsaicin for a final concentration equal to the EC20. Signal will be measured kinetically for an additional 2 minutes. This portion of the read is considered the allosteric enhancer portion of the screen. The FDSS reader has a standard filter set capable of measuring calcium bound Fluo-8 (ex=480 and em=520 nm).
Turning to `S=C(NNC(=S)NC1CC2CCC1C2)NC1CC2C=CC1C2` (stereo not given), the activation is 3.31%.

As to `CN(C)CCOc1ccc(Cl)cc1C(C)(C)C`, the activation was 10.6%.

For `CN(CC(=O)Nc1ccc(Cl)c(C(F)(F)F)c1)C(=O)CCC(=O)c1ccccc1`, the activation was 17.3%.

Turning to `CCCn1c(N)c(N(CCOC)C(=O)C2CCCC2)c(=O)[nH]c1=O`, the activation is 1.46%.

As to `CCOC(=O)[C@H]1[C@H]2COc3ccc(OC)cc3[C@@H]2N2C(=O)c3ccc(F)cc3NC(=O)[C@@]12C`, the activation is 88.1% (active).

With `COc1ccc(NC(=O)CC2SC(N3CCCCC3)=NC2=O)cc1OC` (stereo not given), the activation is 1.55%.

Consider `Cc1ccc2c(CN3CCN(S(=O)(=O)c4ccccc4C(F)(F)F)CC3)cc(=O)oc2c1`, for which the activation was 4.46%.

As to `CSc1ccc(Cl)c(C(=O)OCC(=O)N2CCNC2=O)c1`, the activation was 5.56%.

Regarding `Cc1ccc(C(=O)NCCNC(=O)c2ccccc2)cc1`, the activation is 12.5%.

In the case of `CC(C(=O)Nc1ccc(S(=O)(=O)N2CCCC2)cc1)N(C)Cc1ccc(F)cc1` (stereo not given), the activation is 17.2%.

Take `COc1ccc(-c2csc(Cc3nc(O)cs3)n2)cc1`: the activation is 4.2%.

Regarding `O=C(OCC(=O)N1CCN(C(=O)c2ccco2)CC1)c1ccc(Cl)c(Cl)c1`, the activation was 2.6%.

For `CCOc1ccc(NC(=O)COC(=O)C2CCC(=O)N2)c([N+](=O)[O-])c1` (stereo not given), the activation was 2.66%.

As for `CCOC(=O)c1ccc(NC(=O)c2cccnc2)cc1`, the activation was -0.797%.

`O=C(N/N=C/c1cccc(Br)c1)c1ccc(N2CCCC2=O)cc1`: the activation was 14.1%.

As for `O=C1/C(=C\c2ccsc2)NC(=S)N1c1ccccc1`, the activation was 2.57%.

As to `CN(C(=O)CSc1nnc(-c2ccc(C(C)(C)C)cc2)n1C)C1CCS(=O)(=O)C1` (stereo not given), the activation was 1.75%.

With `CCc1ccc(/C=C2\SC(N3CCOCC3)=NC2=O)cc1`, the activation is 89.7% (active).

`O=C(Nc1cccc2cccnc12)C(F)(F)F`: the activation was -6.93%.

As for `N#Cc1nc(-c2cccc3ccccc23)oc1N`, the activation is -1.65%.

Turning to `COc1ccc(S(=O)(=O)N2CCN(CC(=O)N3c4ccccc4CC3C)CC2)cc1OC` (stereo not given), the activation was -0.777%.

In the case of `Cc1onc(C(=O)NN)c1-c1csc(COc2ccccc2)n1`, the activation is 2.64%.

In the case of `CC1CCCCC1NC(=O)NC(=O)COC(=O)C1=NN(c2ccccc2)C(=O)CC1` (stereo not given), the activation was 0.278%.

On to `O=C(c1cc2cc(Br)cc(Br)c2oc1=O)N1CCOCC1`, for which the activation is 87.7% (active).

As for `CCOC(=O)c1sc(N)c(C#N)c1COC(=O)C1=COCCO1`, the activation was -7.68%.

Regarding `Cc1ccc2nc(-c3ccccn3)cc(C(=O)Nc3ccc4c(c3)OCO4)c2c1`, the activation is 90.2% (active).

On to `CC1(C)O[C@@H]2[C@H](O1)[C@@H](COS(=O)(=O)O)O[C@H]2n1ccc(=O)[nH]c1=O`, for which the activation was -5.53%.

In the case of `CCCC(NCC(=O)Nc1ccccc1C(=O)NC1CC1)c1ccccc1` (stereo not given), the activation is 21.8%.

With `Cc1sc2ncnc(N3CCC(C(=O)Nc4ccc(F)cc4Cl)CC3)c2c1C`, the activation was 1.84%.

For `N#Cc1ccc(OCC(=O)NC(=O)NC2CCS(=O)(=O)C2)cc1` (stereo not given), the activation is -0.359%.

For `CNS(=O)(=O)c1cccc(C(=O)OCCCC(=O)c2ccccc2)c1`, the activation was 4.36%.

Regarding `Cc1nc(-c2ccc(F)cc2)c(CC(=O)N(C)CC(=O)Nc2c(C)cccc2C)s1`, the activation was -1.54%.

For `O=C(COC(=O)CCCN1C(=O)c2cccc3cccc(c23)C1=O)NC1CCS(=O)(=O)C1` (stereo not given), the activation was -0.543%.

Regarding `CC(C)(C)C(=O)OCc1nc(-c2ccc(O)c(O)c2)cs1`, the activation is 91.2% (active).

On to `CSCCC(NC(=O)c1ccco1)C(=O)NCCc1ccc(F)cc1` (stereo not given), for which the activation was 0.184%.

In the case of `Cc1ccc(C(=O)NCC(c2cccs2)N(C)C)cc1S(=O)(=O)N1CCOCC1` (stereo not given), the activation was 10.3%.

Regarding `COc1cc(C(=O)NCC(c2ccco2)N2CCCC2)ccc1OCc1ccccc1` (stereo not given), the activation was 3.05%.

On to `COc1ccc(OC)c(/C=C/C(=O)c2ccc3c(c2)OCO3)c1`, for which the activation is 25.2%.

As for `CN(C)c1ccc(/C=C/C(=O)c2ccc(C(C)(C)C)cc2)cc1[N+](=O)[O-]`, the activation was -0.491%.

For `COc1ccc(CNC(=O)COc2ccccc2C(=O)c2cnn(-c3ccccc3)c2)cc1OC`, the activation is 11.4%.

For the molecule `COc1cccc(NC(=S)NCCCN2CCOCC2)c1`, the activation was -6.52%.

Turning to `CC(C)(C)NC(=O)NCc1ccco1`, the activation was 4.24%.

Regarding `OCC[C@H]1C[C@H](O)[C@@H](O)[C@]2(Cc3ccccc3CO2)O1`, the activation was 1.78%.

Consider `COc1ccc(C2=NN(C(=O)CSc3nnnn3C)C(c3ccco3)C2)cc1` (stereo not given), for which the activation was -0.899%.

Consider `NC(=O)NCCCC(=O)O`, for which the activation is 5.36%.

`CCN(CC(=O)Nc1ccccc1C(F)(F)F)C(=O)C1CCN(C(=O)Nc2ccccc2)CC1`: the activation was 1.3%.

On to `COc1ccccc1-c1sc2ccccc2c1-c1ccc(Br)nc1`, for which the activation was 1.98%.

For the molecule `Cc1ccc(C(=O)OCC(=O)Nc2ccc(Cl)cn2)cc1S(=O)(=O)N1CCOCC1`, the activation is 7.43%.

On to `COc1ccccc1CNS(=O)(=O)c1cc(C(=O)NCc2ccccn2)c(Cl)cc1Cl`, for which the activation is -2.79%.

On to `Cc1ccsc1/C=C1\SC(N2CCOCC2)=NC1=O`, for which the activation is 16.7%.

Regarding `Cc1cc2nc3c(=O)n(Cc4ccccc4)c(=O)[nH]c3nc2cc1N`, the activation is 90.7% (active).

For `CC(OC(=O)Cc1ccc(F)cc1)C(=O)N1CCc2ccccc21` (stereo not given), the activation was 16.3%.

In the case of `CCN(CC(=O)Nc1ccccc1OC)C(=O)CC1CC2CCC1C2` (stereo not given), the activation was 23.5%.

`O=C(Nc1ccc(C(F)(F)F)cc1)c1cccc(-n2cnnn2)c1`: the activation is 11.1%.

With `COc1cc(C(=O)NNC(=O)CN2C(=O)NC3(CCCC3)C2=O)cc(OC)c1OC`, the activation is -0.801%.
